# Results as given in the supplement of paper PMC9262897, “Low-cost anti-mycobacterial drug discovery using engineered E. coli” (Nature Communications, 2022).
# Counter-ions that a name gives are not always drawn. ± gives the standard deviation of the averaged measurements.
# Legend:
# Assay in all cases: growth (OD600 after 10 h); higher = more growth (less inhibition)
# [1] = tested on: E. coli TESEC Alr+ wild-type control; conditions: compound 0.1 mM; raw OD600 reference: median of DMSO wells 0.241, cell-free background 0.041
# Protocol: (§1)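 TESEC Mtb Alr E. coli, or the Alr+ wild-type control, in 384-well plates with Prestwick library compounds at 0.1 mM and 1% DMSO, across arabinose induction levels of 1E3 to 1E7 nM. Growth is read as OD600 after 10 h at 37 °C in triplicate biological replicates.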
# E. coli TESEC Mtb Alr [2] = conditions: compound 0.1 mM
# Protocol: as §1
# E. coli TESEC Mtb Asd = conditions: compound 0.1 mM
# Protocol: (§2)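 TESEC E. coli strains in which the native enzyme is deleted and replaced by arabinose-inducible Mtb Asd, DapB, CysH or TrpD, each grown in its selective medium. Strains were screened against the Prestwick library at 0.1 mM and 1% DMSO in 384-well format at low and high arabinose induction. Growth is read as OD600 after 10 h in triplicate.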
# E. coli TESEC Mtb DapB = conditions: compound 0.1 mM
# Protocol: as §2
# [3] = tested on: E. coli TESEC Alr+ wild-type control; conditions: compound 0.1 mM; raw OD600 reference: median of DMSO wells 0.49, cell-free background 0.052
# Protocol: (§3)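 TESEC Mtb Alr E. coli (ΔaraC ΔtolC ΔentC Δalr ΔdadX, arabinose-inducible Mtb Alr) or the Alr+ wild-type control strain, grown in defined M9-fructose medium without D-alanine in 96-well plates with Prestwick library compounds at 0.1 mM and 1% DMSO. Low Alr induction is 0.1 µM arabinose and high induction is 10 mM arabinose.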
# E. coli TESEC Mtb Alr [4] = conditions: compound 0.1 mM; remark: listed apart in the source
# Protocol: as §3
# [5] = arabinose 1000 nM, raw OD600 reference: median of DMSO wells 0.294, cell-free background 0.041
# [6] = arabinose 10000 nM, raw OD600 reference: median of DMSO wells 0.264, cell-free background 0.041
# [7] = arabinose 100000 nM, raw OD600 reference: median of DMSO wells 0.201, cell-free background 0.041
# [8] = arabinose 1000000 nM, raw OD600 reference: median of DMSO wells 0.193, cell-free background 0.041
# [9] = arabinose 10000000 nM, raw OD600 reference: median of DMSO wells 0.146, cell-free background 0.041
# [10] = arabinose induction (level): High, raw OD600 reference: median of DMSO wells 0.331, cell-free background 0.041
# [11] = arabinose induction (level): Low, raw OD600 reference: median of DMSO wells 0.417, cell-free background 0.041
# [12] = arabinose induction (level): High, raw OD600 reference: median of DMSO wells […], cell-free background 0.041
# [13] = arabinose induction (level): Low, raw OD600 reference: median of DMSO wells 0.227, cell-free background 0.041
# [14] = arabinose 100 nM, raw OD600 reference: median of DMSO wells 0.413, cell-free background 0.052
# [15] = arabinose 10000000 nM, raw OD600 reference: median of DMSO wells […], cell-free background 0.052
Compound,growth [1],growth (E. coli TESEC Mtb Alr [2]; [5]),growth (E. coli TESEC Mtb Alr [2]; [6]),growth (E. coli TESEC Mtb Alr [2]; [7]),growth (E. coli TESEC Mtb Alr [2]; [8]),growth (E. coli TESEC Mtb Alr [2]; [9]),growth (E. coli TESEC Mtb Asd; [10]),growth (E. coli TESEC Mtb Asd; [11]),growth (E. coli TESEC Mtb DapB; [12]),growth (E. coli TESEC Mtb DapB; [13]),growth [3],growth (E. coli TESEC Mtb Alr [4]; [14]),growth (E. coli TESEC Mtb Alr [4]; [15])
COc1cc(C(=O)NS(=O)(=O)c2ccccc2C)ccc1Cc1cn(C)c2ccc(NC(=O)OC3CCCC3)cc12 [Zafirlukast],0.125 ± 0.0034,0.0976 ± 0.0046,0.0651 ± 0.0044,0.164 ± 0.0027,0.128 ± 0.0091,0.168 ± 0.0084,0.193 ± 0.022,0.12 ± 0.047,0.179 ± 0.018,0.213 ± 0.033,0.189 ± 0.01,0.257 ± 0.018,0.215 ± 0.024
CN(C)[C@@H]1C(=O)C(C(N)=O)=C(O)[C@@]2(O)C(=O)C3=C(O)c4c(O)ccc(Cl)c4[C@@H](O)[C@H]3C[C@@H]12 [Demeclocycline hydrochloride],0.0424 ± 0.00081,0.0502 ± 0.0039,0.0459 ± 0.0013,0.0479 ± 0.0019,0.0435 ± 0.00079,0.0452 ± 0.0007,0.0573 ± 0.0014,0.0773 ± 0.029,0.0577 ± 0.0035,0.0559 ± 0.002,0.05087 ± 0.00038,0.0561 ± 0.0037,0.05407 ± 0.00042
C=C(NC(=O)C(=C)NC(=O)c1csc(C2=N[C@@H]3c4csc(n4)[C@H]4NC(=O)c5csc(n5)[C@H]([C@](C)(O)[C@@H](C)O)NC(=O)[C@H]5CSC(=N5)/C(=C/C)NC(=O)[C@H]([C@@H](C)O)NC(=O)c5csc(n5)[C@]3(CC2)NC(=O)[C@H](C)NC(=O)C(=C)NC(=O)[C@H](C)NC(=O)[C@H]([C@@H](C)CC)N[C@@H]2C=Cc3c([C@H](C)O)cc(nc3[C@H]2O)C(=O)O[C@@H]4C)n1)C(N)=O [Thiostrepton],0.297 ± 0.021,0.327 ± 0.004,0.298 ± 0.013,0.397 ± 0.0046,0.185 ± 0.0083,0.229 ± 0.02,0.295 ± 0.053,0.299 ± 0.091,0.164 ± 0.047,0.194 ± 0.058,0.603 ± 0.094,0.415 ± 0.019,0.316 ± 0.032
N=C(N)N1CCc2ccccc2C1 [Debrisoquin sulfate],0.237 ± 0.0047,0.288 ± 0.013,0.254 ± 0.0074,0.222 ± 0.036,0.174 ± 0.0076,0.147 ± 0.0083,0.373 ± 0.058,0.373 ± 0.027,0.209 ± 0.022,0.22 ± 0.039,0.567 ± 0.039,0.406 ± 0.01,0.334 ± 0.013
CN(C)CCCO[C@@H]1[C@H]2OC(C)(C)O[C@H]2O[C@@H]1[C@H](O)CO [Amiprilose hydrochloride],0.23 ± 0.012,0.304 ± 0.024,0.262 ± 0.0085,0.196 ± 0.0086,0.185 ± 0.0074,0.137 ± 0.003,0.411 ± 0.073,0.385 ± 0.076,0.199 ± 0.017,0.269 ± 0.046,0.613 ± 0.04,0.405 ± 0.013,0.337 ± 0.022
COC(=O)Nc1nc2ccc(SC(C)C)cc2[nH]1 [Methiazole],0.244 ± 0.0029,0.278 ± 0.0056,0.271 ± 0.0072,0.195 ± 0.013,0.219 ± 0.0056,0.151 ± 0.0024,0.365 ± 0.093,0.33 ± 0.048,0.204 ± 0.019,0.235 ± 0.035,0.523 ± 0.037,0.427 ± 0.0091,0.37 ± 0.025
Oc1ccc(C2CNCCc3c2cc(O)c(O)c3Cl)cc1 (centres undefined) [Fenoldopam],0.0924 ± 0.0031,0.0795 ± 0.0009,0.0538 ± 0.0026,0.0873 ± 0.0018,0.0562 ± 0.0034,0.086 ± 0.0096,0.113 ± 0.0085,0.126 ± 0.017,0.149 ± 0.035,0.135 ± 0.029,0.355 ± 0.023,0.104 ± 0.048,0.0738 ± 0.006
CCN(CC)CCOC(=O)C(c1ccccc1)C1CCCCC1 (centres undefined) [Drofenine hydrochloride],0.149 ± 0.0031,0.203 ± 0.017,0.218 ± 0.0035,0.16 ± 0.0022,0.0678 ± 0.00092,0.1432 ± 0.00046,0.119 ± 0.0039,0.271 ± 0.017,0.156 ± 0.0038,0.179 ± 0.014,0.428 ± 0.026,0.407 ± 0.019,0.168 ± 0.058
Cc1cc(=O)n(-c2ccccc2)n1C [Antipyrine],0.252 ± 0.0043,0.294 ± 0.014,0.257 ± 0.0094,0.221 ± 0.013,0.176 ± 0.0026,0.1436 ± 0.0012,0.305 ± 0.04,0.371 ± 0.014,0.191 ± 0.0076,0.204 ± 0.0077,0.474 ± 0.062,0.412 ± 0.0087,0.379 ± 0.026
Cc1c(N(C)CS(=O)(=O)O)c(=O)n(-c2ccccc2)n1C [Dipyrone],0.245 ± 0.0074,0.323 ± 0.022,0.251 ± 0.0032,0.217 ± 0.023,0.169 ± 0.0052,0.157 ± 0.0028,0.488 ± 0.025,0.452 ± 0.0059,0.204 ± 0.003,0.23 ± 0.012,0.473 ± 0.039,0.4104 ± 0.0007,0.335 ± 0.011
CN1C2CCCC1CC(NC(=O)c1nn(C)c3ccccc13)C2 (centres undefined) [Granisetron],0.208 ± 0.0038,0.301 ± 0.026,0.2743 ± 0.0024,0.171 ± 0.0068,0.213 ± 0.014,0.126 ± 0.0041,0.28 ± 0.063,0.379 ± 0.08,0.202 ± 0.022,0.238 ± 0.015,0.549 ± 0.068,0.424 ± 0.0065,0.351 ± 0.0039
CN(C)c1ccc(O)c2c1C[C@H]1C[C@H]3[C@H](N(C)C)C(=O)C(C(N)=O)=C(O)[C@@]3(O)C(=O)C1=C2O [Minocycline hydrochloride],0.0402 ± 0.00064,0.0422 ± 0.00083,0.0402 ± 0.00026,0.0426 ± 0.00055,0.0397 ± 0.00075,0.0426 ± 0.00067,0.06847 ± 0.00055,0.0692 ± 0.0029,0.0606 ± 0.01,0.0519 ± 0.0019,0.0527 ± 0.00085,0.0623 ± 0.0026,0.0637 ± 0.0055
CCN1C(=O)NC(c2ccccc2)C1=O (centres undefined) [Ethotoin],0.244 ± 0.0096,0.304 ± 0.008,0.254 ± 0.0063,0.191 ± 0.009,0.187 ± 0.006,0.142 ± 0.0016,0.434 ± 0.031,0.446 ± 0.014,0.217 ± 0.01,0.243 ± 0.051,0.448 ± 0.012,0.4121 ± 0.0041,0.353 ± 0.017
